{
  "source": "PubChem BioAssay (EPA / NIEHS)",
  "note": "Active and inactive are the calls of the source. Rule for the calls: active = hit-call score of the fitted dose curve at least 0.9, where 1 is the maximum; inactive = score below 0.9.",
  "data": [
    {"read-out": "TIMP metallopeptidase inhibitor 1 (TIMP1), TIMP1 (gene 7076)", "experiment": "BSK_MyoF_TIMP1: BioMAP Diversity Plus: MyoF Assay for TIMP metallopeptidase inhibitor 1 (TIMP1) Biomarker Activity (AID 2284269)", "settings": "primary human lung fibroblasts", "method_in_brief": "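ELISA read-out of TIMP-1 from primary human lung fibroblast cultures 24 h after compound dosing; gain of signal relative to DMSO vehicle baseline defines activity.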", "values": [
      {"compound": "CC/C=C\\C/C=C\\C/C=C\\CCCCCCCC(=O)OC", "AC50": "20 µM (active)"},
      {"compound": "CCCCCCCCCCCC(C)=O", "outcome": "inactive"},
      {"compound": "C=CCCCCCCCCC=O", "outcome": "inactive"},
      {"compound": "CC=C(C)C(C)=O", "outcome": "inactive"},
      {"compound": "CC(C)[N+](C)(CCOC(=O)C1c2ccccc2Oc2ccccc21)C(C)C", "outcome": "inactive"},
      {"compound": "CC(C)c1cccc(C(C)C)c1N", "outcome": "inactive"},
      {"compound": "O=C1CCCCCCCCCCC1", "outcome": "inactive"},
      {"compound": "Nc1cccc(N)n1", "outcome": "inactive"},
      {"compound": "COC(OC)(C(=O)c1ccccc1)c1ccccc1", "outcome": "inactive"},
      {"compound": "CC/C=C\\CCOC(=O)c1ccccc1O", "AC50": "35.5 µM (active)"},
      {"compound": "O=C(Oc1ccccc1)c1ccccc1C(=O)Oc1ccccc1", "outcome": "inactive"},
      {"compound": "CCc1cccc(C)c1N(C(=O)CS(=O)(=O)O)C(C)COC", "note": "(configuration not stated)", "outcome": "inactive"},
      {"compound": "C=CC(=O)OCCCCCCOC(=O)C=C", "AC50": "29.4 µM (active)"},
      {"compound": "C=CC(=O)OCCCCCCCC(C)C", "outcome": "inactive"},
      {"compound": "CC(c1cc(C(C)(C)C)cc(C(C)(C)C)c1O)c1cc(C(C)(C)C)cc(C(C)(C)C)c1O", "outcome": "inactive"},
      {"compound": "Oc1ccc(/C=C/c2cc(O)cc(O)c2)cc1", "outcome": "inactive"},
      {"compound": "C=CC(=O)NCOCCCC", "outcome": "inactive"},
      {"compound": "CCC1(C)C(=O)N(Cl)C(=O)N1Cl", "note": "(configuration not stated)", "outcome": "inactive"},
      {"compound": "Cc1c(O)cccc1O", "outcome": "inactive"},
      {"compound": "Clc1cc(Cl)c(Cl)c(Cl)c1Cl", "outcome": "inactive"},
      {"compound": "CCOC(=O)C1=NN(c2ccc(Cl)cc2Cl)C(C)(C(=O)OCC)C1", "note": "(configuration not stated)", "outcome": "inactive"},
      {"compound": "CC=C(C)C=CC=C(C)C", "outcome": "inactive"},
      {"compound": "CC(Cl)COP(=O)(OCC(C)Cl)OCC(C)Cl", "note": "(configuration not stated)", "outcome": "inactive"},
      {"compound": "COc1ccc(C(=O)c2ccccc2)c(O)c1", "outcome": "inactive"},
      {"compound": "c1ccc2sc(SSN3CCOCC3)nc2c1", "AC50": "31.5 µM (active)"},
      {"compound": "C=CC(=O)NC(C)(C)C", "outcome": "inactive"},
      {"compound": "Oc1c(Cl)cc(Cl)c(Cl)c1Cl", "AC50": "33 µM (active)"}
    ]}
  ]
}
